From the supplement of paper PMC11417369
± gives the standard deviation of the averaged measurements. The full ranking holds about 25,000 sequences; the median of “ln(normalized median fluorescence intensity)” is about 7.9, and the highest 2% start at about 11. Only a selection was taken, and the highest values are over-represented in it overall.

Each sequence was assayed on PfAP2-I AP2 domain 3 (GST-tagged) (assay: gcPBM binding intensity (ln(normalized median fluorescence intensity)); higher = stronger DNA binding).
Method in brief: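 GST-tagged P. falciparum DNA-binding domains produced in E. coli were incubated for 1 h on an Agilent 4 × 180k array of primer-extended double-stranded 36-bp intergenic genomic probes with negative controls. Binding intensity is the highest Masliner-normalised natural-log median intensity across replicate spots of either probe orientation, with bound protein detected by Alexa488 anti-GST antibody at 488 nm.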

Sequence	gcPBM binding intensity (ln)
TTATTAAATTTTTTTTGTACTTATATATATATATAT [XGTACX_site2443]	9.23 ± 0.18
ACTTTTATTCGCTTACGTACATATATTATATATTAT [XGTACX_site4459]	8.75 ± 0.55
TAATAAATCAAATGCACACACACAAAAAAAAAAAAA [CACACA_site161]	9.24 ± 0.38
ACCCATTGCTCACGTGCACACATAGAAAAATAATTC [CACACA_site4389]	10.7 ± 0.16
CAAGTATTAATTATGTGTACATATATATATATATAT [XGTACX_site5311]	9.36 ± 0.23
ATATACACTTAATTTTTTATAAAAAAAAATTTATAT [CACACA_negctrl_site498]	7.66 ± 0.43
GATTAATACACATTCTTCCGACATAATAAGAAAAAG [GTGCAC_negctrl_site7]	8.04 ± 0.38
GGTCTAACAACATGCGCACACACATGAATATTCATA [CACACA_site1539]	8.81 ± 0.49
GTGTGGTTACAGACACGAACACATTTTTTAAATATT [CACACA_negctrl_site83]	7.83 ± 0.28
AAAAAAAAAAAAAGCACACATATAAATATGAATAAA [CACACA_site1393]	8.39 ± 0.085
GATAGATAATATTTTAGTACATAAACAATTAAATAT [XGTACX_site4125]	7.91 ± 0.44
ACCCTATTTATATATACACACACATATATAAATAAA [CACACA_site8980]	8.24 ± 0.36
TTATGTTCTTAATGCACACTTATAAGTATCTTATAA [CACACA_site1394]	10.99 ± 0.028
ATATATATATATAGTGCACACTTAAGAATATAAAGA [CACACA_site4771]	11.5 ± 0.27
CATTATAAAAAATAAAAAAGAAATAATTGTATATGC [CACACA_negctrl_site478]	7.77 ± 0.68
ATAAAAAGAAATCCAATACACACCTTCAAAATGGGT [CACACA_site1622]	7.71 ± 0.72
ACTAACATATATTCAACACACATATACCTTCAACCC [CACACA_site3011]	7.94 ± 0.72
AAAATATAATATAATGCACACATAAACAAAAAAAAA [CACACA_site8161]	10.9 ± 0.74
ATATATTGCACTTTTTGTACATAATGAAAAATTTTT [XGTACX_site8223]	11.5 ± 1
TAAATTATTATCCCCTCACACACAAAAATAAAAAGA [CACACA_site2886]	8.56 ± 0.25
TCAACATTTAAAAATAGTACTCATAAACCTTTCGAA [XGTACX_site4111]	7.42 ± 0.46
ATTAAATTAAAATAATGTACTTAATACTTTTGCTTA [XGTACX_site8404]	7.39 ± 0.39
ATAAAACGTACAATGGTGCATATAAATAATATATAT [GTGCAC_site9960]	11 ± 0.52

Sequence	gcPBM binding intensity (ln)
AAAGAAATAAGGTGCACACATATACATATATATATA [CACACA_site429]	10.3 ± 0.29
TTAACAAATAAATGCACACATATATATAAATAATAT [CACACA_site28]	9.52 ± 0.35
AAATCGTGTACATTGACACACATAATTTTTTTTATA [CACACA_site2463]	8.09 ± 0.38
TAATTAAAAAATAAAAAAAAAAAAAATTAAAACAAA [CACACA_negctrl_site500]	7.2 ± 0.58
AGATATTATAATTAATGTACAAAAAGAAAAAATAGA [XGTACX_site8964]	7.86 ± 0.64
TAGGAAAAAAATACAGTGCAATTTTTATATAAATAA [GTGCAC_site9979]	8.62 ± 0.5
TGAAATTTTATTAATGTGCACATATATTTATTGTTC	9.77 ± 0.26
TTGTTTTCTTTTTCTTTTCTTTTTCTTTTTTCTTTT [GTGCAC_negctrl_site629]	7.55 ± 0.73
ATATTTTAATTATAAAGTACATAAAAATATATAAAC [XGTACX_site6705]	7.92 ± 0.35
AGGAAAATTATGAATGGTACAGAATATATTAGGAGA [XGTACX_site6282]	8.05 ± 0.74
CACAAAATAAATTAAACACACAACATCATAGATGTA [CACACA_site4619]	7.21 ± 0.54
TGAAATAACCCATGTGCATGCACTTCAATAACTGAA [TGCATGCA_site1041]	9.54 ± 0.47
TAAAATAAAAATATAGTGCACAGATTTTGATATTTT [GTGCAC_site9696]	11.2 ± 0.23
TTAATATAACTTTTTGCACACTTAATTTTTTTTTTT [CACACA_site3364]	9.32 ± 0.085
TTGTTAATAAAAATATTGGAAAGTTTATAAAATTTT [CACACA_negctrl_site1487]	7.53 ± 0.52
TATATTAATAAAGGTACTACACGGAAATGGAAATAT [XGTACX_site7760]	8.58 ± 0.67
TTCAATAGGTATAATTGTACTTAATAATATATTGTT [XGTACX_site8363]	7.53 ± 0.42
TTTTTTTTTTTTTGTACATGCAAATATTATGAACAC [TGCATGCA_site571]	8.28 ± 0.53
TCTACAATTATAATTACACACTATAAAAAAGAAAGA [CACACA_site2984]	7.96 ± 0.35
TATTTTTATTTATAACGTACGAAAAATGTATATAAT [XGTACX_site703]	7.96 ± 0.35
AATAAAATTTGCGATGCACACAGAATAGCTAATATG [CACACA_site8983]	7.96 ± 0.57
ATATATAAATATATTTGTACATATAATATGTATTAT [XGTACX_site8820]	7.75 ± 0.47
TTTATACAAACAACTTTATATTAATGTTTAACGGAG [GTGCAC_negctrl_site396]	7.6 ± 0.42

Sequence	gcPBM binding intensity (ln)
ATTATCAATATGAAGGTGCATTTAAATAATATTTAC	11.3 ± 0.7
ATGTAGAAGTAATGCACACATATGTATATATATATA [CACACA_site2494]	10.9 ± 0.63
AATATTTTTCAATTTCATGTGCATTCATTGAAGTTA [CACACA_negctrl_site1232]	8.76 ± 0.37
ATATTGTTATATGTTTGTACATATTTTTTATATTTT [XGTACX_site6834]	7.7 ± 0.64
ATTATATATATGTGCACACAAAAGATATATATATAT [CACACA_site5205]	10.2 ± 0.13
ATTTATATATATGTATGTACGTATGTGTGTATATGT [XGTACX_site7587]	8.55 ± 0.27
AAATAAATACATAATACATGCATATTTAATATATAG [TGCATGCA_site135]	7.93 ± 0.25
TGAATATTCATATGCACACAAATTAATATACATAAT [CACACA_site442]	8.675 ± 0.021
AAAAATATAATATAATGTACACAAAAAAAAAAAAAT [XGTACX_site4914]	8.18 ± 0.15
TTTAGCACAAACAAAAAAAAAATAGAAAAAAATATA [CACACA_negctrl_site1772]	7.59 ± 0.61
ATGAAATATTTATTTGTGCACTTAATTTGTTGGAAA	11.2 ± 0.21
TACTTTTCTTAAAGATGTACGTTTTAAAAATAAAAT [XGTACX_site14]	7.81 ± 0.2
TATATATATATGTGCACACATATATAATATGTATAA [CACACA_site715]	10.1 ± 0.42
ATATAATAAATGTAGGTGCATAAAAATATTTTGTTA [GTGCAC_site9780]	11 ± 0.45
AAATTAGACTATAATACACACATAAAAAAAAAATCA [CACACA_site7672]	7.79 ± 0.4
ACATTAAAAAATTGTTTGCACTATATAAAATATTAA [GTGCAC_site9728]	9.86 ± 0.28
AAAATAATAATAGGCACACATATATATATATATATA [CACACA_site2058]	9.36 ± 0.32
ATATTTCTGTCAAGCACACATAATATTAAAATATGT [CACACA_site4330]	7.91 ± 0.49
TAAGTATATATATTTACACACATTTGTTTTTTTTTA [CACACA_site3784]	7.57 ± 0.6
TTATCGGTATAATATAGTACATATAGATATATAATA [XGTACX_site1440]	7.7 ± 0.39
AAGAACATATTATATACATGCATAATTCGATAGATT [TGCATGCA_site882]	7.9 ± 0.69
ACTTTTTATTTTTTACTATATATATATATATATATG [TGCATGCA_negctrl_site463]	8.31 ± 0.44
AAAAAAAAACACGCATGTACATAAAAATAATCATAC [XGTACX_site1086]	7.96 ± 0.57

Sequence	gcPBM binding intensity (ln)
ATATATTTTTTAAACACACACATAAATATTTGTGTA [CACACA_site2879]	7.84 ± 0.49
AATAGCAATTTGGGGTGTACACACACCTTATTTAAA [XGTACX_site2234]	8.04 ± 0.23
AAAATATAATATATTGCACACAAAAAGTGAATTATT [CACACA_site8489]	10 ± 0.62
TATGTTGTTTATTTAGTGCATATTTAAATATTATAA [GTGCAC_site9601]	10.16 ± 0.078
TTTTTTGTTATGCGGGTGCATATAATAATGTGATGA	10.9 ± 0.89
AGAAAAAAAAAAAAAAAAAAAAAATTGAATATATAT [TGCATGCA_negctrl_site55]	7.67 ± 0.81
CAAATAGCTAGCTGTGCACACAAACATATTTTCCAA [CACACA_site879]	9.66 ± 0.23
TATATATGTTTATGTAGTACTATATATCCCTTTCTT [XGTACX_site7049]	7.61 ± 0.53
ATTAATATATAACGTGCACACACACCGTTACGTATG [CACACA_site8543]	10.3 ± 0.35
ACATATCGGGTGCATTAACACACATTTATTTGAATA [CACACA_site8736]	11.8 ± 0.52
ACATTTTTTTTTTTTTTTCTTTTTCTTTTTCTTTTT [CACACA_negctrl_site1295]	7.72 ± 0.52
CAACCATTTGTAGGTAAACACACATTATTATTAATA [CACACA_site8842]	7.47 ± 0.46
TGAATCAATTGTTGCTGTACATAAGGTATACAATAA [XGTACX_site5127]	7.97 ± 0.52
GCTCATATGACAACAACACACAAAAAAATAAAATGA [CACACA_site714]	7.8 ± 0.69
AAAAGTCTCTTTTTAGTGCACATTTTATTTAAATAT	11.32 ± 0.078
TATGAAGTGCACAATACACACTAATTCTATATAAAT [CACACA_site7269]	11 ± 0.71
CATATTCCCCCCCACACACACACACGCATACATACC [CACACA_site7148]	10.8 ± 0.33
AAATAATTATTTATCACACATATGTATTTATATATA [CACACA_site4589]	7.66 ± 0.43
TTAAAAAAATATAATACACACCAAAAATATGCACAT [CACACA_site5209]	9.6 ± 0.43
TTAAAGCACCCATGCACACACACAAGGGAAAAGAAA [CACACA_site4289]	10.9 ± 0.92
TGGTATATTATTTTTTGTACACATAAATGAAACATT [XGTACX_site5345]	8.04 ± 0.22
